According to PubChem BioAssay (NCI):
About 83,000 compounds went through this panel and 20% of them were active in at least one assay; those are over-represented in the sample as a whole.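 Negative percent growth values reflect cell death: -40 means 40% of the cells present at the start died, and -100 means all died.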 Activity calls are given as the source filed them. The calls were made as follows: active = growth percent below 10; inactive = the rest.

Legend:
Experiment in all cases: NCI-60 one-dose screen, 48 h (100 = growth as untreated, 0 = no growth, -100 = all killed)
Settings in all cases: 10 µM unless noted
SK-MEL-2 melanoma = system: SK-MEL-2 melanoma
EKVX NSCLC = system: EKVX NSCLC
SN12C renal = system: SN12C renal
UO-31 renal = system: UO-31 renal
TK-10 renal = system: TK-10 renal
ACHN renal = system: ACHN renal
A498 renal = system: A498 renal
CCRF-CEM leukemia = system: CCRF-CEM leukemia
MOLT-4 leukemia = system: MOLT-4 leukemia
SR leukemia = system: SR leukemia

Measured: growth

CC(=O)O[C@@H]1C[C@]2(C)[C@H]3[C@H](O)C[C@@H]4C5=CC(C)(C)CC[C@]5(C)CC[C@@]4(C)[C@]3(C)CC[C@H]2C(C)(C)[C@H]1O
inactive: SK-MEL-2 melanoma 107% | EKVX NSCLC 96.5% | SN12C renal 99.9% | UO-31 renal 84.1% | TK-10 renal 104% | ACHN renal 102% | A498 renal 119% | CCRF-CEM leukemia 106% | MOLT-4 leukemia 87.1% | SR leukemia 87.1%

O=c1c2ccccc2oc2ccc(OCCCCCN3CCCCCC3)cc12
inactive: SK-MEL-2 melanoma 99.4% | EKVX NSCLC 90.4% | SN12C renal 69.4% | UO-31 renal 68.1% | TK-10 renal 72.2% | ACHN renal 103% | A498 renal 82.7% | CCRF-CEM leukemia 82.5% | MOLT-4 leukemia 46.7% | SR leukemia 46.9%

Cc1ccccc1NC(=O)c1sc2nc(C)c(C(C)O)cc2c1N (stereo not given)
active: SR leukemia 4.46%
inactive: SK-MEL-2 melanoma 34.4% | EKVX NSCLC 75.7% | SN12C renal 51.3% | UO-31 renal 69.6% | TK-10 renal 51.5% | ACHN renal 78.3% | A498 renal 47.9% | CCRF-CEM leukemia 45.7% | MOLT-4 leukemia 32.6%

O=[N+]([O-])c1cccc(CN(Cc2cccc([N+](=O)[O-])c2O)c2ccccc2)c1O
inactive: SK-MEL-2 melanoma 84.7% | EKVX NSCLC 77.3% | SN12C renal 80.6% | UO-31 renal 39.6% | TK-10 renal 89.7% | ACHN renal 74.6% | A498 renal 65.5% | CCRF-CEM leukemia 67.8% | MOLT-4 leukemia 64.6% | SR leukemia 55.8%

CC1(C)[C@@H](O)CC[C@]2(C)[C@H]3CC[C@@H]4[C@H]5[C@H](c6cn(-c7ccccc7)nn6)CC[C@]5(CO)CC[C@@]4(C)[C@]3(C)CC[C@@H]12
inactive: SK-MEL-2 melanoma 92.4% | EKVX NSCLC 88% | SN12C renal 90% | UO-31 renal 79.9% | TK-10 renal 98.4% | ACHN renal 84.4% | A498 renal 87.6% | CCRF-CEM leukemia 94.4% | MOLT-4 leukemia 67.7% | SR leukemia 64.7%

C=C(C)[C@@H]1CC[C@]2(C(=O)O)CC[C@]3(C)[C@H](CC[C@@H]4[C@@]5(C)C[C@@H](CC#Cc6ccccc6)C(=O)C(C)(C)[C@@H]5CC[C@]43C)[C@@H]12
inactive: SK-MEL-2 melanoma 61.1% | EKVX NSCLC 28.6% | SN12C renal 43.7% | UO-31 renal 28.9% | TK-10 renal 33.3% | ACHN renal 23.8% | A498 renal 32.9% | CCRF-CEM leukemia 24.9% | MOLT-4 leukemia 22.3% | SR leukemia 38%

CCOC(=O)CC[C@H](NC(=O)c1ccc(NC)c2ccccc12)C(=O)OCC
inactive: SK-MEL-2 melanoma 106% | EKVX NSCLC 89.4% | SN12C renal 90.3% | UO-31 renal 93.8% | TK-10 renal 90.6% | ACHN renal 98.8% | A498 renal 91% | CCRF-CEM leukemia 91.2% | MOLT-4 leukemia 98.6% | SR leukemia 101%

CN1CCN(CC#CCOC(=O)CNC(=O)[C@]23CCC(C)(C)C[C@H]2C2=CC[C@@H]4[C@@]5(C)CC[C@H](O)C(C)(C)[C@@H]5CC[C@@]4(C)[C@]2(C)CC3)CC1
inactive: SK-MEL-2 melanoma 95.4% | EKVX NSCLC 89.1% | SN12C renal 82.2% | UO-31 renal 63% | TK-10 renal 109% | ACHN renal 92.5% | A498 renal 69.4% | CCRF-CEM leukemia 85.6% | MOLT-4 leukemia 70.7%
active: SR leukemia 7.96%

C#CCN(CCCOc1ccc(Cl)cc1Cl)CCCSC(=O)CCCCCN1/C(=C\C=C2/CCCC(/C=C/C3=[N+](CCCCCC(=O)[O-])c4ccccc4C3(C)C)=C2Cl)C(C)(C)c2ccccc21
active: SK-MEL-2 melanoma -29% | SN12C renal 5.06% | CCRF-CEM leukemia -1.58% | MOLT-4 leukemia -18.7% | SR leukemia -16.2%
inactive: EKVX NSCLC 61.6% | UO-31 renal 94.9% | TK-10 renal 50.3% | ACHN renal 102% | A498 renal 13%

COc1cc(-c2csc(NC(=O)Nc3ccc(Cl)cc3)n2)cc(OC)c1OC
active: CCRF-CEM leukemia 6.31% | MOLT-4 leukemia -17%
inactive: SK-MEL-2 melanoma 29.3% | EKVX NSCLC 26% | SN12C renal 27.5% | UO-31 renal 16.9% | TK-10 renal 26.6% | ACHN renal 18.3% | A498 renal 21.7% | SR leukemia 33.7%

O=Cc1[nH]c(Sc2ccccc2)c2ccccc12
inactive: SK-MEL-2 melanoma 81.6% | EKVX NSCLC 76.1% | SN12C renal 77.7% | UO-31 renal 48.6% | TK-10 renal 80.3% | ACHN renal 96.6% | A498 renal 95.3% | CCRF-CEM leukemia 12.1% | MOLT-4 leukemia 17% | SR leukemia 59.3%

COc1ccc2c(c1)OC13Oc4cc(OC)ccc4C=C1CCCCC3=C2
inactive: SK-MEL-2 melanoma 80.2% | EKVX NSCLC 88.8% | SN12C renal 93.6% | UO-31 renal 84.7% | TK-10 renal 86.8% | ACHN renal 104% | A498 renal 98.2% | CCRF-CEM leukemia 80.9% | MOLT-4 leukemia 80.6% | SR leukemia 99%

COC(=O)[C@]1(C)CCC[C@]2(C)[C@H]3C[C@H]4C(C(C)C)=C[C@]3(CC[C@H]21)[C@@H]1C(=O)N(CCC#N)C(=O)[C@@H]14
inactive: SK-MEL-2 melanoma 88.6% | EKVX NSCLC 79.5% | SN12C renal 90.2% | UO-31 renal 76.1% | TK-10 renal 104% | ACHN renal 96.3% | A498 renal 105% | CCRF-CEM leukemia 61.8% | MOLT-4 leukemia 38.2% | SR leukemia 80.4%

Cc1cc(C)c2nc(Nc3nc(C)c(C)c(=O)[nH]3)nc(C)c2c1
inactive: EKVX NSCLC 12.4% | SN12C renal 20% | UO-31 renal 11.1% | TK-10 renal 17% | ACHN renal 23.5%
active: SK-MEL-2 melanoma -25.6% | A498 renal -9.66% | CCRF-CEM leukemia 7.98% | MOLT-4 leukemia 4.84% | SR leukemia -9.54%

COc1cc2cc(c1Cl)N(C)C(=O)C[C@H](OC(=O)[C@H](C)N(C)C(=O)CCS)C[C@]1(C)O[C@H]1[C@H](C)[C@@H]1C[C@@](O)(NC(=O)O1)[C@H](OC)/C=C/C=C(\C)C2
inactive: SK-MEL-2 melanoma 20% | EKVX NSCLC 38.8% | SN12C renal 28.2% | UO-31 renal 47.4% | TK-10 renal 62.4% | ACHN renal 25.4% | CCRF-CEM leukemia 16.2% | MOLT-4 leukemia 13.1% | SR leukemia 12.2%
active: A498 renal -21.9%

COC(=O)CCc1cc(O)c2c(c1)[C@@H](C(=O)OC)[C@H](c1ccc(O)c(O)c1)O2
inactive: SK-MEL-2 melanoma 47.8% | EKVX NSCLC 87.7% | SN12C renal 95.1% | UO-31 renal 67.7% | TK-10 renal 90.6% | ACHN renal 98.2% | A498 renal 98% | CCRF-CEM leukemia 53.6% | MOLT-4 leukemia 47.7% | SR leukemia 36%

C=C(C)[C@@H]1CC[C@]2(C(N)=O)CC[C@]3(C)[C@H](CC[C@@H]4[C@@]5(C)CCCNC(C)(C)[C@@H]5CC[C@]43C)[C@@H]12
active: SR leukemia 3%
inactive: SK-MEL-2 melanoma 105% | EKVX NSCLC 87.5% | SN12C renal 77.7% | UO-31 renal 84.4% | TK-10 renal 107% | ACHN renal 88.9% | A498 renal 99% | CCRF-CEM leukemia 52.5% | MOLT-4 leukemia 48.9%

O=CN1N=C(c2ccc3c(c2)OCO3)CC1c1cccc(Nc2ccnc3cc(C(F)(F)F)ccc23)c1 (stereo not given)
inactive: SK-MEL-2 melanoma 76.1% | EKVX NSCLC 75.2% | SN12C renal 88.9% | UO-31 renal 63.7% | TK-10 renal 76.9% | ACHN renal 85.8% | A498 renal 72.5% | CCRF-CEM leukemia 66.5% | MOLT-4 leukemia 53.4% | SR leukemia 29.9%

COc1ccc(C2N(c3cc(OC)c(OC)c(OC)c3)C(=O)C2(F)F)cc1F (stereo not given)
inactive: SK-MEL-2 melanoma 84.6% | EKVX NSCLC 77.7% | SN12C renal 54.9% | UO-31 renal 53.5% | TK-10 renal 106% | ACHN renal 60.8% | A498 renal 97.8% | CCRF-CEM leukemia 13% | MOLT-4 leukemia 18.7% | SR leukemia 18.7%

COc1ccc2nc(-c3ccc(OC)c(OC)c3)cc(-c3nnc(SCC(=O)Nc4ccc(C(C)=O)cc4)o3)c2c1
inactive: SK-MEL-2 melanoma 100% | EKVX NSCLC 108% | SN12C renal 98.8% | UO-31 renal 91.7% | TK-10 renal 109% | ACHN renal 101% | A498 renal 93.6% | CCRF-CEM leukemia 94.8% | MOLT-4 leukemia 95.5% | SR leukemia 88.8%

COc1cc2c(cc1OCCCOc1cc3c(cc1OC)C(=O)N1CC(F)(F)C[C@H]1C=N3)N=C[C@@H]1CC(F)(F)CN1C2=O
active: A498 renal -66.6% | CCRF-CEM leukemia -33.1% | MOLT-4 leukemia -8.82% | SR leukemia -12.1%
inactive: SK-MEL-2 melanoma 34.7% | EKVX NSCLC 49.2% | SN12C renal 35.8% | UO-31 renal 30% | TK-10 renal 11.3% | ACHN renal 24.7%

C[C@H]1[C@H](C)CC[C@]2(C(=O)OCCCC[P+](c3ccccc3)(c3ccccc3)c3ccccc3)CC[C@]3(C)C(=CC[C@@H]4[C@@]5(C)CC[C@H](OC(=O)C(Cl)Cl)C(C)(C)[C@@H]5CC[C@]43C)[C@H]12
active: SK-MEL-2 melanoma -63.8% | EKVX NSCLC -35.4% | SN12C renal -81% | UO-31 renal -93.9% | TK-10 renal -76.8% | ACHN renal -79.6% | A498 renal -82% | CCRF-CEM leukemia -16.6% | MOLT-4 leukemia -49.8% | SR leukemia -49.4%

Nc1c(C(=O)Nc2ccccn2)sc2nc3c(cc12)CCCCCC3
inactive: SK-MEL-2 melanoma 11.5% | EKVX NSCLC 31.8% | SN12C renal 39.2% | UO-31 renal 35.5% | TK-10 renal 35.7% | ACHN renal 36.1% | A498 renal 15% | MOLT-4 leukemia 16.3%
active: CCRF-CEM leukemia 5.58% | SR leukemia 7.99%

COC(=O)/C=C1\SC(=Nc2ccc(F)cc2)N(CCc2c[nH]c3ccccc23)C1=O
inactive: SK-MEL-2 melanoma 102% | EKVX NSCLC 92.6% | SN12C renal 103% | UO-31 renal 81% | TK-10 renal 106% | ACHN renal 103% | A498 renal 110% | CCRF-CEM leukemia 68.2% | MOLT-4 leukemia 76.4% | SR leukemia 85.5%

CCCCc1n(Cc2ccc3ccccc3c2)c2ccccc2[n+]1Cc1ccc2ccccc2c1
active: SK-MEL-2 melanoma -73.5% | EKVX NSCLC -84.6% | SN12C renal -92.3% | UO-31 renal -90.3% | TK-10 renal -87.1% | ACHN renal -91.4% | A498 renal -92.7% | CCRF-CEM leukemia -48.2% | MOLT-4 leukemia -60.9% | SR leukemia -54.1%
